Molecules are shown by their SMILES. Inconclusive results are not listed. A call without a number means that no potency is given here. A number with no mark means an inactive call. Active and inactive are the calls of the source. The call rests on the fitted dose curve; in most records, active means well fitted inhibition curve with a large enough effect; inconclusive means small, poorly fitted or top-dose-only effect; inactive means flat fitted curve, though single readings scatter.
Potency means the concentration at half of the fitted maximal effect.

A short description of the assay: Primary qHTS for inhibitors of nuclear receptor binding SET domain protein 2 (NSD2) in an isogenic RCH-ACV NSD2 p.E1099K mutant (9B) (AID 1645876). Further: nearly all actives have a fitted effect of over 70% in size. Conditions: RCH-ACV (leukaemia line) NSD2 E1099K (9B) viability, CellTiter-Glo, 72 h; series mostly up to 44.9 µM.
As to `COc1cccc(-c2c(C)n(Cc3c(F)cccc3C(F)(F)F)c(=O)n(C[C@H](NCCCC(=O)O)c3ccccc3)c2=O)c1F`, the Potency entry was “inactive”.

As for `C=C1C[C@H]2C=Nc3cc(OCCCOc4cc5c(cc4OC)C(=O)N4CC(=C)C[C@H]4C=N5)c(OC)cc3C(=O)N2C1`, the Potency result is “inactive”.

In the case of `O=C(O)CCNc1cc(N2CCc3ccccc3CC2)nc(-c2cccnc2)n1`, the Potency entry is “inactive”.

On to `CN1CCN(C(=O)c2ccc(-c3ccc4c(C=O)c(O)ccc4c3)s2)CC1`, for which the Potency entry is “inactive”.

On to `N=C(N)c1ccc2nc(-c3cc(CC(=O)N[C@@H](CC(=O)O)C(=O)O)cc(-c4cc(S(N)(=O)=O)ccc4O)c3O)[nH]c2c1`, for which the Potency result is “inactive”.

In the case of `C[C@H](Nc1nc(N[C@H](C)C(F)(F)F)nc(-c2cccc(Cl)n2)n1)C(F)(F)F`, the Potency entry is “inactive”.

In the case of `O=C1OC(COc2ccccc2[N+](=O)[O-])CC1Cc1ccccc1` (stereo not given), the Potency result is “inactive”.

On to `COc1cc2c(cc1OC)CN(CCc1ccc(-n3nnc(-c4cc(OC)c(OC)cc4NC(=O)c4cc(=O)c5ccccc5o4)n3)cc1)CC2`, for which the outcome was “inactive [at 0.588 µM]”.

Regarding `COCCNc1cc(NC(=O)N2CCCc3cc(CN4CCN(C)CC4=O)c(C=O)nc32)ncc1C#N`, the activity change, negative = viability loss is 3.8% [at 9.23 µM].

With `N#Cc1ccnc(N2C(=O)CC[C@H]2C(=O)N(c2cncc(F)c2)C(C(=O)NC2CC(F)(F)C2)c2ccccc2Cl)c1` (stereo not given in full), the Potency result is “inactive”.

For the compound `CC1(N)CCN(c2cnc(-c3cccc(Cl)c3Cl)c(N)n2)CC1`, the Potency result is “inactive”.

Take `O=C(O)C[C@H]1CCc2c1[nH]c1ccc(OCc3ccc(C4CCCC4)c(C(F)(F)F)c3)cc21`: the Potency result is “inactive”.

Consider `CCOc1ccc(Cc2cc([C@@H]3O[C@H](CO)[C@@H](O)[C@H](O)[C@H]3O)ccc2Cl)cc1`, for which the Potency result was “inactive”.

On to `COc1cc(C)[nH]c(=O)c1CN1CCc2c(Cl)cc([C@H](OC)C3COC3)c(Cl)c2C1=O`, for which the Potency entry is “inactive”.

On to `CC[C@@]1(O)C(=O)OCc2c1cc1n(c2=O)Cc2c-1nc1ccccc1c2CCNC(C)C`, for which the Potency was 0.0042 µM (active).

Regarding `CC1(C)OC2=C(C(=O)c3ccccc3C2=O)[C@H](NCc2ccccc2)[C@@H]1O`, the Potency is 7.42 µM (active).

Consider `CN[C@@H](C)C(=O)N[C@H](C(=O)N1CCC[C@H]1C(=O)Nc1sc(-c2ncco2)nc1-c1ccccc1)C1CCCCC1`, for which the Potency result was “inactive”.

As to `O=C(O)c1ccccc1-c1ccc(/C=c2\sc3nc4cc(Br)cnc4n3c2=O)o1`, the Potency result is “inactive”.

For the compound `O=C(/C=C/c1ccc(/C=C/C(=O)Nc2ccc(C3=NCCN3)cc2)cc1)Nc1ccc(C2=NCCN2)cc1`, the activity change, negative = viability loss was -16.1% [at 4.96 µM].

With `Cc1c(NC(=O)c2cc(C(N)=O)nc3cc(F)ccc23)c(C(F)(F)F)nn1Cc1ccc(C(C)(C)C)cc1`, the Potency result was “inactive”.

`COC1CCC(N2C(=O)CNc3ncc(-c4ccc(C(C)(C)O)nc4)nc32)CC1` (stereo not given): the Potency is 3.72 µM (active).

Consider `Cc1c(-c2c(-c3ccc(F)o3)sc3ncnc(O[C@@H](Cc4ccccc4OCc4ccnn4CC(F)(F)F)C(=O)O)c23)ccc(OCCN2CCN(C)CC2)c1Cl`, for which the Potency is 0.662 µM (active).

For the compound `Cn1cc(-c2nc(N[C@@H]3CCCC[C@@H]3N)c(F)c3c2C(=O)NC3)cn1`, the Potency was 0.662 µM (active).

Turning to `O=C1NC(=O)/C(=C\c2ccc(-c3ccc(F)cc3)o2)S1`, the Potency result was “inactive”.

On to `CONC(=O)Nc1ccc(-c2sc3c(c2CN(C)Cc2ccccc2)c(=O)n(-c2ccccc2)c(=O)n3Cc2c(F)cccc2F)cc1`, for which the Potency entry was “inactive”.

For `Cc1[nH]cnc1CN1CCN(C(=O)N[C@@H](CC(C)C)C(=O)O)[C@@H](Cc2ccccc2)C1=O`, the Potency entry is “inactive”.

Regarding `O=C(O)CNC(=O)c1nc(Cl)c2ccccc2c1O`, the Potency entry was “inactive”.

For `CC(C)(O)c1coc(S(=O)(=O)NC(=O)Nc2c3c(cc4c2CCC4)CCC3)c1`, the Potency entry is “inactive”.

Regarding `Cc1nc(NC(=O)N2CCC[C@H]2C(N)=O)sc1-c1csc(C(C)(C)C)n1`, the Potency was 5.25 µM (active).

Take `C/C=C1\NC(=O)[C@H]2CSSCC/C=C\[C@H](CC(=O)N[C@H](C(C)C)C(=O)N2)OC(=O)[C@H](C(C)C)NC1=O`: the Potency was 0.0074 µM (active).

Take `CC(C)[C@H]1C(=O)N[C@@H](CCCN=C(N)N)C(=O)NCC(=O)N[C@@H](CC(=O)O)C(=O)N[C@H](Cc2ccccc2)C(=O)N1C`: the Potency entry was “inactive”.

In the case of `CC(C)n1c(=O)cc(N[C@@H](C)c2ccccc2)[nH]c1=O`, the Potency result is “inactive”.

Consider `CSC[C@H]1CN(Cc2c[nH]c3c(N)ncnc23)C[C@@H]1O`, for which the Potency entry is “inactive”.

In the case of `C=CC(=O)Nc1cccc(Oc2nc(Nc3ccc(N4CCN(C)CC4)c(F)c3)nc3[nH]ccc23)c1`, the Potency is 1.48 µM (active).

On to `COCCOC(=O)N1CCN(S(=O)(=O)c2cc(F)c(Oc3ccc(Cl)cc3)c(F)c2)C(C(=O)NO)C1` (stereo not given), for which the Potency is 5.9 µM (active).

In the case of `COc1nc(N)nc2c1ncn2C1OC(CO)C(O)C1O` (stereo not given), the Potency is 5.25 µM (active).

As to `COc1ccc(COc2ccc(Cc3cnc(N)nc3N)cc2OC)cc1`, the Potency result is “inactive”.

In the case of `CCOC(=O)N[C@@H]1CC[C@@H]2[C@@H](C1)C[C@H]1C(=O)O[C@H](C)[C@H]1[C@H]2/C=C/c1ccc(-c2cccc(F)c2)cn1`, the Potency is 18.6 µM (active).

On to `O=C(NO)c1ccc(C2=Nc3ccccc3Oc3ccccc32)cc1`, for which the Potency was 2.95 µM (active).

For `O=C1CC(c2c[nH]c3ccc(F)cc23)C(=O)N1` (stereo not given), the Potency result is “inactive”.

The values are drawn from PubChem BioAssay (NCATS).
